In PubChem BioAssay AID588856 (National Center for Advancing Translational Sciences (NCATS), 2011):
In all, about 410,000 compounds went through this assay and about 3,100 (0.76%) were called active. A call without a number means that no potency is given here. The call rests on the fitted dose curve; in most records, active means well fitted cell-killing curve with a large enough effect; inactive means no such curve, though single readings can be large or run the other way. For the sample, actives were picked, then their nearest neighbours and some compounds at random.

Assay: qHTS for Inhibitors of TGF-b: Cytotox Counterscreen
Conditions: HepG2 CAGA-GFP viability, ATP luminescence, 18 h; series mostly up to 46.1 µM
Outline: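 CellTiter-Glo luminescence gave cytotoxicity after 18 hours at 37 degrees C. The cells were HepG2 CAGA-GFP in 1% FBS DMEM, stimulated with 500 pg/mL TGF-beta after compound addition. %Activity was normalised to no-cell wells (complete cell-killing) and DMSO (no toxicity), and curves were fitted and classified.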
Potency means the concentration at half of the fitted maximal effect.

SMILES	Potency
CCCS(=O)(=O)c1ncc(Cl)c(C(=O)Nc2scc(-c3ccccc3)c2C(=O)OCC)n1	11.2 µM (active)
O=c1cc(-c2ccccc2)n2c(SCc3ccccc3)nnc2[nH]1	inactive
COC(=O)c1c(NC(=O)c2ccc(S(=O)(=O)N3CCOCC3)cc2)sc2c1CCN(C(C)C)C2	inactive
Cc1cccc(NC(=O)c2ccc([N+](=O)[O-])o2)c1	22.4 µM (active)
Cc1cc2oc3ccc(NCCC4CCCN4C)cc3c(=O)c2cc1C (stereo not drawn)	10 µM (active)
CCOC(=O)c1c(C)[nH]c(C)c1C(=O)COC(=O)/C=C/c1cccc([N+](=O)[O-])c1	inactive
ClC/C=C/C[n+]1ccccc1Cl	inactive
OC(Cc1ccc2ccccc2n1)c1ccc(Cl)c(Cl)c1 (stereo not drawn)	inactive
O=C1C[C@H]2C=CCc3cccc(c32)CN1Cc1ccccc1	inactive
O=C(Cn1c(=O)n(-c2ccc(F)cc2)c(=O)c2sccc21)Nc1cccc(C(F)(F)F)c1	inactive
CC1CCCN(Cc2c(O)ccc3c(=O)c(Oc4ccc(C(C)(C)C)cc4)c(C(F)(F)F)oc23)C1 (stereo not drawn)	inactive
COc1ccc(C(=O)NC(Cc2ccc(OC(=O)c3ccc(OC)cc3)cc2)C(=O)O)cc1 (stereo not drawn)	inactive
Cc1cccc(CCNC(=O)c2ccc3c(c2)nc2n3CCC(C)C2)c1 (stereo not drawn)	inactive
Cc1cccc(C)c1-n1ncc(C(=O)NCCCN2CCCCC2)c1C1CCN(C(=O)OC(C)(C)C)CC1	inactive
CC(=O)c1ccc[n+](C(C)CCC(C)[n+]2cccc(C(C)=O)c2)c1 (stereo not drawn)	inactive
Cc1nc2nc(SCC(=O)NC3CCC(C)CC3)nn2c(C)c1Cc1ccccc1Cl (stereo not drawn)	inactive
CCOC(=O)c1c(C)[nH]c2c1-c1ccccc1C(=O)C2=O	1.26 µM (active)
CCCOc1ccc(C(=O)C(CCC(CNCC)C(=O)c2ccc(OCCC)cc2)CNCC)cc1 (stereo not drawn)	3.16 µM (active)
O=C(/C=C/c1cn(CC(O)CN2CCc3ccccc32)c2ccccc12)c1ccc(Br)cc1 (stereo not drawn)	inactive
COc1ccc(-c2nn(CC(=O)Nc3ccccc3F)c3c2cnc2ccc(F)cc23)cc1	inactive
CCOc1ccc(OCC)c(NS(=O)(=O)c2ccc3[nH]c(=O)ccc3c2)c1	inactive
COc1ccc(N2C(=O)CS(=O)(=O)C23C(=O)N(Cc2ccc(C)cc2)c2ccccc23)cc1Cl (stereo not drawn)	inactive
CC(=O)Nc1cccc(NC(=O)CSc2nccn2Cc2ccc3c(c2)OCO3)c1	inactive
COc1ccc(Nc2ncc(C(=O)Nc3cc(C)ccc3OC)c3ccccc23)cc1	inactive
COc1ccc(-c2nc(CN3CCC(C(=O)NCc4ccccc4)CC3)c(C)o2)cc1OC	inactive
CCCS(=O)(=O)Nc1cccc(-c2cn3ccsc3n2)c1	inactive
Cc1cccc(NC(=O)CCn2c(=O)oc3ccccc32)c1	inactive
CCOc1ccccc1CNC(=O)c1ccc2c(c1)nc1n2CCC(C)C1 (stereo not drawn)	inactive
